ASM inhibitor: blocks human secretory acid sphingomyelinase. P17405. placental ASM, HMU-PC fluorogenic substrate, 60 min. Potency, µM (doses to about 57.5 µM), for the others: at the top dose activity change, negative = inhibition, most hits filed as inhibitors. 340,000 tested, 0.006% active. AID 504937; note: potency is the fitted concentration of half-maximal effect
Target sequence (P17405 47-631 limits assumed): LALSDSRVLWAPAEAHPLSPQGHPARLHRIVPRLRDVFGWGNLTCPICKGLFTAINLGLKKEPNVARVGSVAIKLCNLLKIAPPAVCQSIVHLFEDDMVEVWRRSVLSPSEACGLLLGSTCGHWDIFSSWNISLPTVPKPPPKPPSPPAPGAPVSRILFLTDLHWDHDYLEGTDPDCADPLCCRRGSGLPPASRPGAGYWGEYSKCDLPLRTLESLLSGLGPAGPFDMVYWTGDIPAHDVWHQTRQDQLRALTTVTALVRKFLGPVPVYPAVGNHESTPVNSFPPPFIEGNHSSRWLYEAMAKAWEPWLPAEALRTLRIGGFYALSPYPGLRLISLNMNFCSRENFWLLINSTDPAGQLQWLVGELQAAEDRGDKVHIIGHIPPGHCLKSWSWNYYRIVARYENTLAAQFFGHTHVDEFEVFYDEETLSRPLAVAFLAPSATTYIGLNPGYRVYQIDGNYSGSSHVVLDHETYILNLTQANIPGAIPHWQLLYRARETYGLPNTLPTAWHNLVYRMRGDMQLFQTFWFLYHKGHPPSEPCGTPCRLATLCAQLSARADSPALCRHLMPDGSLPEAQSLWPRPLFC
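Human placenta-derived ASM preincubated with compound 10 min at room temperature, then reacted with 9 uM (final) fluorogenic HMU-PC substrate for 60 min at 37 C. Stop solution raises pH to 10; fluorescence read at Ex 386/Em 447 nm.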
IL-1B inflam inh: blocks inflammasome-driven IL-1 beta release | THP-1 LPS/ATP IL-1B secretion, AlphaLISA, 16 h; stronger effect = lower value | activity change, % at 57.5 µM | 360,000 tested, 4.7% active; in the data active = activity change below about -50%; inconclusive = mostly about -30% to -49%; note: % is set by controls: 0 for no effect and ±100 for the full control effect
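THP-1 cells pretreated 1 hr with compounds (up to 57.5 uM final), then stimulated with LPS (250 ng/mL final) plus ATP (1.25 mM final); secreted IL-1B measured by AlphaLISA after 16 hr, decreased signal indicating inhibition.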
HepG2 viability: counter-screen for TGF-b inhibitors: cytotoxicity in HepG2 cells. 410,000 tested, 0.76% active. HepG2 CAGA-GFP viability, ATP luminescence, 18 h. AID 588856. Potency, µM (highest dose often 46.1 µM), for inactives: at the highest dose activity change, negative = cytotoxicity, most hits filed as cytotoxic; note: potency is the fitted concentration of half-maximal effect
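HepG2 CAGA-GFP cells (1000/well, DMEM with 1% FBS) received compound, then TGF-beta at 500 pg/mL final, and were incubated 18 hours at 37 degrees C. Viability was read by CellTiter-Glo luminescence. Media-only wells were set as complete cell-killing and DMSO as no toxicity.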
DT40 TDP1 CPT: DT40-hTDP1 cell growth loss with CPT | chicken DT40 Tdp1-/-;hTDP1 cells + 20 nM CPT, ATP luminescence, 48 h | 420,000 tested, 12% active | Potency, µM (top dose mostly 46.2 µM), inactives show at the highest dose activity change, negative = growth inhibition, usual class: inhibitors; note: potency is the fitted concentration of half-maximal effect; % is set by controls: 0 for no effect and ±100 for the full control effect; nearly all actives have a fitted effect of over 55% in size
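Chicken DT40 Tdp1-/- cells complemented with human TDP1, 400 cells/well, exposed to compounds plus 20 nM camptothecin for at least 48 h at 37 C; viability read as ATP content by CellTiter-Glo luminescence.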
TGFb SMAD3 inh: blocks TGF-b signaling; HepG2 CAGA-GFP TGF-b/SMAD3 reporter, GFP fluorescence, 18 h; TGF-beta stimulated, 500 pg/mL final; AID 588855; 410,000 tested, 1.2% active; Potency, µM (titrated, usually from 46.1 µM), without a hit: at the top dose activity, negative = inhibition, hits mostly inhibitors; note: potency is the fitted concentration of half-maximal effect; % is set by controls: 0 for no effect and ±100 for the full control effect; nearly all actives have a fitted effect of over 65% in size
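Using HEPG2 CAGA-GFP reporter cells at 1000 cells/well, we pinned test compounds, stimulated with recombinant TGF-beta (500 pg/mL final) and measured total well GFP after 18 h.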
TDP1 cell noCPT: qHTS for Inhibitors of human tyrosyl-DNA phosphodiesterase 1 (TDP1): qHTS in cells in absence of CPT | DT40 Tdp1-/- hTDP1 cells, no CPT, ATP luminescence, 48 h | Potency, µM (series often up to 46.2 µM), inactives show top-dose activity change, negative = growth inhibition, most hits filed as inhibitors | 420,000 tested, 15% active | AID 686978, 2013; note: potency is the fitted concentration of half-maximal effect; % is set by controls: 0 for no effect and ±100 for the full control effect; nearly all actives have a fitted effect of over 55% in size
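Growth kinetics read by CellTiter-Glo luminescence after ≥48 hr at 37 °C. Cells: DT40 Tdp1-/- stably carrying human TDP1, 400 per well, compound exposure in the absence of CPT (DMSO vehicle).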
* marks the source's active call; other numbers are inactive results; i = inactive; ? = inconclusive; · = no result shown; [ ] = remark or other dose. An excerpt weighted towards active compounds, which were near 19% of everything screened. Unless noted, calls come from the whole dose curve; as a rule, active = well fitted curve in the direction sought with a large enough effect; inconclusive = small, poorly fitted or top-dose-only effect, or another doubt; inactive = no such curve, though single readings can be large; an effect the other way counts as inactive or inconclusive.

SMILES | ASM inhibitor | IL-1B inflam inh | HepG2 viability | DT40 TDP1 CPT | TGFb SMAD3 inh | TDP1 cell noCPT
CC(=O)c1c(C)[nH]c(C(=O)OCC(=O)Nc2ccc3c(c2)OCCO3)c1C | -4% | 26 | -28% | ? | -7% | 21µM*
CCOc1ccc(C(=O)/C=C/c2cn(CC(O)CN3CCc4ccccc43)c3ccccc23)cc1 (configuration not stated) | · | · | -34% | 7.3µM* | ? | 8.2µM*
COc1ccc(CN(CC(=O)NC(C)C)C(=O)CCC(=O)Nc2nccs2)cc1 | -1% | -7 | 4% | 8% | 1% | 4%
COC(=O)c1ccc(N2CCCCC2)c(NS(=O)(=O)c2ccc(C)cc2)c1 | -4% | -2 | -5% | 16µM* | 0% | ?
Cc1ccc(NC(=O)C[n+]2ccccc2)cc1C | -6% | 24 | -5% | 3% | 5% | ?
COc1ccc2nc(N(Cc3cccnc3)C(=O)c3ccco3)sc2c1 | · | · | -26% | -11% | -5% | -4%
CCn1c2ccccc2c2nnc(SCCCn3c(=O)[nH]c4ccccc43)nc21 | -13% | 2 | 3% | ? | -2% | 23µM*
O=C(c1ccccc1NS(=O)(=O)c1ccc(Br)cc1)N1CCOCC1 | -1% | -53* | -1% | -6% | 15% | 2%
CN(C)CCCN(C(=O)c1ccc2ccccc2c1)c1nc2cc3c(cc2s1)OCO3 | -4% | -93* | -39% | 21µM* | -29% | ?
S=C(c1cn(CCOc2ccccc2)c2ccccc12)N1CCCC1 | -2% | -21 | -20% | 18µM* | ? | 20µM*
COc1ccc(OC)c(CNS(=O)(=O)c2ccc3c(c2)CCCN3C(C)=O)c1 | · | · | -20% | ? | -13% | ?
CC1CCC(C(C)C)[C@H](O)C1 (some centres not stated) | · | · | · | ? | · | 0%
Cc1ccc(Nc2nc(=O)c3cc([N+](=O)[O-])ccc3s2)cc1 | 5% | 44 | 7% | 2% | 5% | -7%
Cc1cccc(N(Cc2ccc(Cl)cc2)S(C)(=O)=O)c1 | -2% | -13 | 3% | 6% | 12% | -26%
CN(Cc1ccccc1)C(=O)c1ccc(NC(=O)Cc2ccc(NC(=O)C3CCN(C(=O)CCc4ccccc4)CC3)cc2)cc1 | 8% | 23 | -10% | 26µM* | -30% | 10µM*
COc1ccc(-c2nc3ccc(Cl)cn3c2Cc2ccc(C)cc2)cc1OC | · | -16 | -15% | ? | -1% | ?
Cc1cccc(Cc2c(C)nc3nc(SCC(=O)NCc4ccccc4)nn3c2C)c1 | · | · | -10% | 21µM* | ? | ?
O=C(NCC1CC1)c1csc(COCCO)n1 | · | 40 | -3% | -9% | -4% | -2%
Cc1ccc(NC(=O)c2nc[nH]c2C(=O)N(C)CCO)cc1 | · | -18 | -24% | 1% | 0% | -13%
N#Cc1ccc(OCC(=O)Nc2ccc(N3CCCC3)cc2)cc1 | 2% | -5 | -2% | ? | -6% | 12µM*
C[C@@H](c1ccccc1)N1C[C@H](COCc2ccccc2)Oc2cc(N3CC[C@H](O)C3)ccc2S1(=O)=O | · | 17 | · | ? | · | 21µM*
CC(C)CNC(=O)C1Nc2ccc(OC(F)(F)F)cc2C2C=CCC12 (configuration not stated) | 9% | -6 | -9% | ? | 1% | 13µM*
Cc1cccc(N2CCN(c3nnnn3-c3ccccc3)CC2C)c1 (configuration not stated) | -1% | -14 | -3% | ? | -7% | ?
COC(=O)Cc1ccc(NC(=S)N2CCCCC2C)cc1 (configuration not stated) | 2% | 5 | -7% | 2% | 7% | 5%
COc1ccccc1NC(=O)NNC(=O)c1ccc2ccccc2c1O | 163% | 48 | -19% | -6% | 0% | 11%
SMILES | ASM inhibitor | IL-1B inflam inh | HepG2 viability | DT40 TDP1 CPT | TGFb SMAD3 inh | TDP1 cell noCPT
COc1ccc(C(=S)N2CCN(c3cccc(Cl)c3)CC2)c(OC)c1 | -2% | 50 | -27% | 2.6µM* | ? | 4.1µM*
CC1(C)CC(=O)C(C=Nc2ccc3c(c2)OCO3)=C(O)C1 | 2% | 1 | -16% | -26% | 11% | -10%
Nc1ccc2c(Cl)cc(Cl)cc2c1 | · | -22 | -39% | -13% | -10% | -25%
CCOc1ccc(C(=O)N(Cc2nc(-c3cccc(C)c3)no2)C(C)C)cc1 | · | · | -42% | 21µM* | ? | ?
CCOC(=O)C1=C(COC(=O)/C=C/c2ccc(F)cc2)NC(=O)NC1C (configuration not stated) | · | -6 | -7% | -28% | 3% | -25%
CCCN(C)C1CN(Cc2cn(Cc3cc(C)cc(C)c3)nn2)S(=O)(=O)C1 (configuration not stated) | · | 46 | · | 1% | · | -6%
COc1cccc(NC(=O)c2ccc(N3C(=O)C4CC=C(C)CC4C3=O)cc2)c1 (configuration not stated) | -3% | 64 | -2% | ? | -4% | ?
O=C1NC(=O)/C(=C/c2ccc(-c3cccc([N+](=O)[O-])c3)o2)S1 | -1% | -10 | -13% | 16µM* | 5% | ?
CCCCN(C)C(=O)Cn1cnc2sc(C)c(S(=O)(=O)N3CCN(c4ccccc4OC)CC3)c2c1=O | -1% | 11 | 3% | 23µM* | 1% | 23µM*
CC(=O)Nc1ccc2nc(SCC(=O)N3CCOCC3)sc2c1 | 1% | 11 | -8% | 6% | -19% | -1%
CCN1CCC(N(Cc2ccc3c(c2)OCO3)C(=O)Nc2ccccc2OC)CC1 | · | · | -26% | ? | 2% | ?
Cn1nc(-c2ccc3c(c2)OCCO3)c2ccccc2c1=O | -3% | 37 | -5% | ? | 0% | 21µM*
CN(C)CCNC(=O)C1CCN(Cc2cc3ccccc3n2Cc2ccccc2)CC1 | · | · | 11µM* | 21µM* | ? | 16µM*
Cc1cc(NC(=O)CSc2nc(N)c(NC(=O)c3ccccc3F)c(=O)[nH]2)no1 | 3% | i | -39% | ? | 18% | 0%
CC1CCc2c(sc(NC(=O)c3c([N+](=O)[O-])cnn3C)c2C(N)=O)C1 (configuration not stated) | -2% | -7 | -12% | -20% | -14% | ?
CCCCn1nnnc1C(c1ccccc1)N1CCN(c2ccc(C(F)(F)F)cc2[N+](=O)[O-])CC1 (configuration not stated) | · | -12 | · | ? | · | 18µM*

Screening data deposited in PubChem BioAssay by National Center for Advancing Translational Sciences (NCATS).
